HCV inh = HCV inhibition; Huh7.5.1 HCVcc-Cre infection, luciferase reporter, 44 h; Potency, µM (top dose mostly 41.8 µM), without a hit: at the highest dose activity change, negative = inhibition, actives largely listed as inhibitors; hit rate 3.4% among 340,000; AID 651820; active = well fitted inhibition curve with a large enough effect; inconclusive = small, poorly fitted or top-dose-only effect, or another doubt; inactive = no such curve, though single readings can be large or run the other way
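Whole-lifecycle infectious HCVcc-Cre system; cells 1,000/well, compound then virus (~0.5 moi) added 4 h after plating, 44 h culture. Luciferase read 15 sec following 15 min substrate incubation, room temp.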
Vaccinia Venus = vaccinia inhibition (Venus reporter) | Vaccinia virus Venus reporter expression, fluorescence | Potency, µM (doses to about 36.5 µM), inactives show at the highest dose activity change, negative = inhibition, usual class: inhibitors | hit rate 0.46% among 330,000; calls by dose curve; tested in A549 cells; also: nearly all actives have a fitted effect of over 30% in size
Vaccinia mCherry = vaccinia inhibition (mCherry reporter). Vaccinia virus mCherry reporter infection, fluorescence. Potency, µM (top dose mostly 36.5 µM), for the others: at the top dose activity change, negative = inhibition, actives largely listed as inhibitors. hit rate 0.63% among 310,000. AID 720579; calls by dose curve; tested in A549 cells; also: nearly all actives have a fitted effect of over 35% in size
* = called active by the depositor; i = inactive; ? = inconclusive; nt = not tested or not shown; [ ] = remark or other dose. The list is not random: actives were taken first. Their share in the collection is about 3.3%. % is scaled to controls: 0 for no effect and ±100 for the full control effect; potency is read from the fitted curve at half-maximal effect.

SMILES	HCV inh	Vaccinia Venus	Vaccinia mCherry
CCOC(=O)c1c(CN(CC)CC)n(-c2ccccc2)c2ccc(O)cc12	-19.9%	-6.4%	?
CN(C)S(=O)(=O)c1cccc(NC(=O)c2ccc(S(=O)(=O)N3CCCCC3)cc2)c1	?	-26.7%	?
COc1cccc(Nc2nc(N)nc(C(F)(F)F)n2)c1	-20.9%	nt	nt
O=C(NCc1ccc2c(c1)CCN2C(=O)c1ccc(Cl)cc1)c1cccc(F)c1	nt	-20.1%	-14.0%
COc1cc(CCNC2=CC(=O)c3ncccc3C2=O)ccc1O	?	10µM*	10µM*
COCCCNC(=O)c1cnc2sc(N3CCCCCC3)nn2c1=O	nt	-7.8%	-10.4%
CCOC(=O)c1cc(-c2ccc(N3CCOCC3)cc2)nn1-c1ccccc1	?	-24.8%	-4.8%
CCOCCCNC(=S)N1CCCN(c2nc3c(C)c(C)ccc3cc2C#N)CC1	10µM*	-28.8%	-10.7%
COc1cc(C#Cc2c(-c3ccccc3)n(C)c3ccccc23)cc(OC)c1	-28.2%[8.37 µM]	3.5%	?
CC(C)N(C(=O)[C@H]1CC(CC(=O)NCCc2ccccn2)C(=O)N2CCc3c([nH]c4ccccc34)[C@]12C)C(C)C (stereo partly drawn)	-9.0%	-23.3%	-13.9%
CC(C)OP(=O)(c1ccc(N(C)C)cc1)C(O)c1ccc(N(C)C)cc1 (stereo not drawn)	10.1%	nt	nt
CCN1CCN(S(=O)(=O)c2ccc(Cl)c(C(=O)Nc3nnc(C)s3)c2)CC1	2.3%	-0.8%	-8.6%
N#Cc1c(C(F)(F)F)cc(=O)n2c1[nH]c1ccccc12	?	?	10µM*
COc1ccccc1-c1oc2ccccc2c1C#CC1(O)CCCCC1	-22.4%	-8.6%	i
COc1ccc(N=C(N)SCc2ccccn2)cc1	?	11.2µM*	11.2µM*
COCCN(C(=S)Nc1ccc(OC)c(Cl)c1)C1CCN(C(C)C)CC1	?	-13.8%	-7.6%
COc1cccc(NC(=O)c2cccc(S(=O)(=O)N3CCN(Cc4ccccc4)CC3)c2)c1	?	-19.2%	-11.2%
O=C(CCn1c(=O)c2ccccc2n(Cc2cccc(Cl)c2)c1=O)NCCc1ccccc1	nt	-6.7%	-13.1%
CCCC(NC(C)C(=O)N1C(C(=O)O)CC2CCCCC21)C(=O)OCC (stereo not drawn)	nt	0.9%	-3.9%
O=C(NCc1ccc2c(c1)OCO2)c1ccc(CS(=O)Cc2ccc(Cl)cc2)o1 (stereo not drawn)	11.2µM*	-9.3%	-17.3%
Cc1ccc(S(=O)(=O)Nc2c(C)nn(C)c2C)cc1C	0.562µM*	-1.7%	i
O=C(NCCCN1CCOCC1)c1ccc(Cl)c([N+](=O)[O-])c1	-0.1%	-1.0%[7.34 µM]	-5.6%[7.34 µM]
CCn1cc([N+](=O)[O-])c(C(=O)N2CCOCC2)n1	4.6%	-3.2%	-19.7%
Clc1cccc(Nc2nc(-c3ccncc3)nc3ccccc23)c1	?	-12.3%	-0.4%
N#C[C@H]1C2OC2c2ccccc2N1C(=O)c1ccccc1 (stereo partly drawn)	12.9%	3.8%	0.7%
SMILES	HCV inh	Vaccinia Venus	Vaccinia mCherry
COC(=O)c1sc(N)c(C(=O)OC)c1CSc1nnnn1C	-3.2%	-17.3%	nt
O=C(Nc1nc(-c2ccccc2)cs1)c1cccc([N+](=O)[O-])c1	12.6µM*	nt	nt
CCOc1ccc(C(=O)Nc2ccc(Cl)c(-c3nc4cc(C)cc(C)c4o3)c2)cc1	nt	-13.3%	-13.6%
Cn1c2ccccc2c(=O)c2c(=O)n(-c3ccc(F)cc3)c(-c3cccs3)nc21	-13.1%	0.2%	-5.4%
CCN1CCN(S(=O)(=O)c2ccc(C(C)(C)C)cc2)CC1	5.2%	-6.7%	-13.4%
Cc1cc(C)nc(-n2nc(C)cc2Nc2ccccc2)n1	10µM*	?	nt
COc1ccc(-c2c(C#N)c(SCc3c(C)noc3C)nc3c2C(=O)CC(C)(C)C3)cc1	15.9%	3.1%	2.8%
CC(=O)c1cn(CC(=O)Nc2ccccc2F)c2ccccc12	11.2µM*	-9.2%	-14.5%
O=C(Nc1cccc(S(=O)(=O)N2CCCCC2)c1)c1ccc2c(=O)n3c(nc2c1)CCCCC3	6.31µM*	?	-28.7%
O=C(O)CCC(=O)Nc1cccc2cccnc12	-3.9%	-10.8%	-13.5%
Cc1sc2ncnc(N3CCC(C(=O)N(C)CC(=O)Nc4ccccc4Cl)CC3)c2c1C	nt	-27.8%	-24.0%
O=[N+]([O-])c1cccc(-c2csc(Nc3ccccc3)n2)c1	1.58µM*	?	?
COCCNC(=O)Cn1c(-c2cccs2)cc2cc(Cl)ccc21	nt	-16.1%	-12.2%
Cc1nc(-c2ccc(F)cc2)c(CC(=O)N2CCN(S(=O)(=O)c3cccc(F)c3)CC2)s1	-11.8%	-16.4%	-20.4%
CCOC(=O)c1c(C)n(C)c2cc(Br)c(C)cc12	8.91µM*	-7.5%	?
COC(=O)c1cc(C(=O)Nc2ccc(S(=O)(=O)NC(C)(C)C)cc2)cc([N+](=O)[O-])c1	-9.0%	-7.9%	-15.6%
COc1ccc(OC)c(-c2noc(N3CCN(c4cccc(C(F)(F)F)c4)CC3)n2)c1	nt	6.5%	1.2%
C(=N\Nc1nncc2ccccc12)/c1ccccc1	14.1%	-3.0%	-11.2%
CCC(C)C1NC(=O)C2CCCN2C(=O)C(CC(C)C)OC(=O)CCNC(=O)C(C)N(C)C(=O)C(C(C)C)N(C)C1=O (stereo not drawn)	?	-27.5%	-26.4%
COc1cccc(-c2c(NC(=O)c3ccco3)oc3ccccc3c2=O)c1	0.316µM*	-2.3%	10.9%
Cc1cc(C)nc(Nc2cccc(C(F)(F)F)c2)n1	-0.4%	nt	nt
COc1ccc(-c2nc3c4ccccc4ccn3c2CN2CCCCC2)cc1OC	11.2µM*	nt	nt
COc1ccccc1N1CCN(Cc2ccc(O)c3ncccc23)CC1	3.55µM*	nt	nt
CCOc1ccccc1NC(=O)c1ccc2c(=O)n3c(nc2c1)CCCCC3	-27.4%	-4.5%[7.34 µM]	-8.7%[7.34 µM]
O=C(c1cc(C2CC2)nn1-c1ccccc1)N1CCN(Cc2ccc(Cl)cc2)CC1	7.08µM*	nt	nt
SMILES	HCV inh	Vaccinia Venus	Vaccinia mCherry
Cc1ccc(C(=O)Nc2cccc([N+](=O)[O-])c2)cc1S(=O)(=O)Nc1ccc(C(=O)O)cc1	6.6%	0.0%	-10.8%
COc1ccccc1Nc1nc(N)nc(CN2CCN(c3ccccc3F)CC2)n1	-5.6%	-20.1%	?
CCC(=O)c1cn(CC(=O)Nc2ccccc2F)c2ccccc12	-27.1%	-21.0%	-4.0%
CCOC(=O)c1[nH]c2cc(OC)c(OC)cc2c1NC(=O)c1ccc2c(c1)OCO2	26.4%	?	?
CCCC(=O)NC(c1ccc(OC)cc1)c1ccc2cccnc2c1O (stereo not drawn)	3.16µM*	?	8.91µM*
O=S1(=O)CCS(=O)(=O)C1c1ccccc1	24.2%	?	11.2µM*
CCn1cc(C(=O)NCc2ccc3c(c2)OCO3)c(=O)c2cc(F)c(N3CCN(C(=O)c4ccco4)CC3)cc21	?	12.6µM*	11.2µM*
CC(C)(C)C1CCC(OCC(O)CN2CCN(Cc3ccccc3)CC2)CC1 (stereo not drawn)	31.6µM*	nt	nt
COc1ccc(/C=C/C(=O)c2ccc3c(c2)OCO3)cc1OC	3.7%	-9.9%	-12.1%
CCCCC1(COC(=O)CCC(=O)O)C(=O)N(c2ccccc2)N(c2ccccc2)C1=O	-1.4%	-14.8%	-0.3%

Source: PubChem BioAssay (National Center for Advancing Translational Sciences (NCATS))
